Screening results from PubChem.
Pin1 inh – human Pin1 inhibition. Q13526. Pin1 FP peptide displacement, HiFluor488, 10 min. Potency, µM (titrated, usually from 115 µM), without a hit: at the top dose activity, negative = inhibition, most hits filed as inhibitors. 390,000 tested, 0.009% active; active = well fitted inhibition curve with a large enough effect in the polarisation, with a control signal flat, not every such curve was filed as active; inconclusive = small, poorly fitted or top-dose-only effect, or effect the other way, or a change in a side signal; inactive = no such curve, though single readings can be large or run the other way; the % refers to the polarisation; also: potency is read from the fitted curve at half-maximal effect
Target sequence (Q13526 whole entry, looked up): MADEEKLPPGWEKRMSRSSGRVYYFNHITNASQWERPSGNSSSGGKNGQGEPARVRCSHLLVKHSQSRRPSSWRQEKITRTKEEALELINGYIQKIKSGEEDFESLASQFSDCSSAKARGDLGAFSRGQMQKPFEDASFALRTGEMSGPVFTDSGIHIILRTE
KAT2A inh – GCN5L2 (KAT2A) acetyltransferase inhibition; AID 504327; GCN5L2 HAT assay, ThioGlo1 CoA-SH fluorescence; Q92830; 390,000 tested, 0.21% active; Potency, µM (doses to about 58.9 µM), inactives show at the highest dose activity change, negative = inhibition, most hits filed as inhibitors; also: potency is read from the fitted curve at half-maximal effect
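Fluorescence readout, Ex340nm/Em540nm: ThioGlo1 (50uM final) reacts with free CoA thiol released as 20nM GCN5L2 acetylates H3(1-25) peptide (75uM) using acetyl-CoA (70uM). Compound and enzyme sat 15 min beforehand; 20 min room-temperature reaction.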
GALK inhibitor – galactokinase (human) inhibition | AID 1868 | Purified GALK, Kinase-Glo residual ATP luminescence | Potency, µM (series often up to 57.5 µM), inactives show at the top dose activity change, negative = inhibition, actives largely listed as inhibitors | 270,000 tested, 0.007% active; also: potency is read from the fitted curve at half-maximal effect
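Quantitative HTS: GALK 5 nM, ATP 35 uM, galactose 100 uM, 1 h room temperature, then luciferase-based ATP detection.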
TrxR1 inh – inhibitors of rat thioredoxin reductase 1. 390,000 tested, 1% active. AID 588453. Potency, µM (doses to about 114 µM), for inactives: at the highest dose activity change, negative = inhibition, actives largely listed as inhibitors. recombinant rTrxR1, NADPH fluorescence consumption, selenite substrate; also: potency is read from the fitted curve at half-maximal effect; nearly all actives have a fitted effect of over 65% in size
Target sequence (O89049 whole entry, looked up): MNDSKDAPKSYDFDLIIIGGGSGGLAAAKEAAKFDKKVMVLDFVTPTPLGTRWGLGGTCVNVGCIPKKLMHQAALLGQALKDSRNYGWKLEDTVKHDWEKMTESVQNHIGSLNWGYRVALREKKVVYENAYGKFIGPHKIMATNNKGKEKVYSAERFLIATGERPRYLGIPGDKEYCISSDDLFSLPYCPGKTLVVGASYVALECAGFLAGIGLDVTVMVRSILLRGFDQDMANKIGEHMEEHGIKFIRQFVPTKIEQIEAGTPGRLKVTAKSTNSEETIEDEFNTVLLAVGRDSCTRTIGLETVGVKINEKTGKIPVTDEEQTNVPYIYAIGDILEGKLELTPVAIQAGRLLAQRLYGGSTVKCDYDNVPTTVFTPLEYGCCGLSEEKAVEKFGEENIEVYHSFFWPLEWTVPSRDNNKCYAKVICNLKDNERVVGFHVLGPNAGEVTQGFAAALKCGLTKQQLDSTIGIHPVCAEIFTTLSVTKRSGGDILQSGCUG
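Rat TrxR1 (90 nM in the dispensed reagent) was pre-reduced with 400 uM NADPH for 5 min at room temperature, then incubated with compound for 15 min. After 400 uM selenite was added, NADPH fluorescence (Ex 340/Em 450 nm) was followed for 8 min.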
TrxR1 substrate – is turned over as a substrate by rat TrxR1. O89049. purified TrxR1 substrate turnover, NADPH consumption readout. Potency, µM (series often up to 114 µM), for inactives: at the highest dose activity change, negative = substrate turnover. 390,000 tested, 0.01% active; also: potency is read from the fitted curve at half-maximal effect; nearly all actives have a fitted effect of over 50% in size
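Rat TrxR1, dispensed at 90 nM, was prereduced with 400 uM NADPH (final) for 5 min at ~22 deg C, then incubated with compound 15 min before 400 uM selenite. A first-read NADPH fluorescence drop versus no-compound background flagged substrates.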
Giardia kill – Giardia lamblia killing; Giardia lamblia trophozoite viability; activity change, % at 7.66 µM, hits read low; 340,000 tested, 0.15% active; in the data active = activity change below about -80%; inconclusive = between about -30% and that limit;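 also: parasites exposed to compound for two days anaerobically before the ATP read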
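Giardia trophozoites, 100 cells per well, were exposed to compounds for 48 hrs at 37 deg C under anaerobic conditions; viability was then read as ATP content by bioluminescence after 15-30 min at room temperature.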
Starred values were filed as active, the others as inactive; ? = inconclusive; . = not tested or not shown; [ ] = dose if it differs, or a comment. Most compounds without a hit are left out; they make up all but 1.3% or so of the library. Unless noted, calls follow the shape of the dose curve; as a rule, active = well fitted curve in the direction sought with a large enough effect; inconclusive = small, poorly fitted or top-dose-only effect, or another doubt; inactive = no such curve, though single readings can be large; an effect the other way counts as inactive or inconclusive. % is scaled to controls: 0 for no effect and ±100 for the full control effect.

SMILES	Pin1 inh	KAT2A inh	GALK inhibitor	TrxR1 inh	TrxR1 substrate	Giardia kill
CCOc1ccccc1NC(=O)CC(c1ccc(F)cc1)N1Cc2ccccc2C1=O (stereo not given)	-2.4%	-8.2%	.	38.7%	8.0%	.
CCOC(=O)C1CCN(Cc2ccccc2C(F)(F)F)CC1	1.2%	-5.8%	11.9%	1.3%	0.9%	-10.4
Cc1ccccc1OCC(=O)NN1C(=O)C2C3C=CC(O3)C2C1=O (stereo not given)	7.3%	1.5%	1.4%	31.6µM*	-5.3%[57.1 µM]	1.6
CCC(=O)N1CCN(c2ccc(NC(=O)c3ccc([N+](=O)[O-])o3)cc2Cl)CC1	-4.5%	-13.2%	1.1%	-4.2%	-6.5%	-92.2*
Cc1nc(SCc2ccc(O)c([N+](=O)[O-])c2)n[nH]1	3.3%	-7.5%	-0.3%	-0.9%	0.9%	-23.4
COc1ccc(-n2nc([N+](=O)[O-])c(=NC3CCN(Cc4ccccc4)CC3)n2O)cc1	-4.2%	0.2%	-1.1%	-12.1%	-7.7%	-81.8*
CCOc1ccc(C(NC(=O)/C=C/c2ccco2)c2ccc(OC)c(OC)c2)cc1 (stereo not given)	14.1%	39.1%	-2.0%	35.5µM*	0.7%	0.9
COc1cccc(-n2nnnc2S(C)(=O)=O)c1	-2.3%	0.0%	1.1%	3.16µM*	5.3%	4.5
COc1ccc(Cl)cc1C(Nc1cccnc1)c1ccc2cccnc2c1O (stereo not given)	-13.8%	-10.2%	-0.6%	3.98µM*	3.1%[57.1 µM]	4.2
O=C1C(=O)C(c2ccc(O)cc2O)Oc2cc(O)cc(O)c21 (stereo not given)	-16.2%	.	.	4.47µM*	-8.4%	9.0
Cc1ncc([N+](=O)[O-])n1CCOC(=O)c1cc(Cl)cc(Cl)c1N	?	-23.8%	1.4%	3.4%[57.1 µM]	8.1%[57.1 µM]	-85.9*
CCC(C)(CCN1CCOCC1)N(Cc1cc2ccccc2n(C)c1=O)C(=O)C1CCCCC1 (stereo not given)	0.8%	.	.	.	.	.
Cc1ccc2cc(CN(CCCN3CCOCC3)C(c3nnnn3Cc3ccco3)C(C)C)c(=O)[nH]c2c1C (stereo not given)	10.5%	.	.	10µM*	-3.5%	-5.8
O=C(OCC#CCSc1nnc(-c2cccc3ccccc23)o1)c1sc(Cl)c(Cl)c1Cl	-5.2%	.	.	.	.	.
CCCCn1c(=N)c(S(=O)(=O)c2ccc(C)cc2)cc2c(=O)n3cc(C)ccc3nc21	1.8%	-6.7%	.	14.1%[57.1 µM]	2.6%[57.1 µM]	.
CN(C)c1ccc(/C=C2\C(=O)/C(=C/c3ccc(N(C)C)cc3)c3ccccc32)cc1	.	.	.	?	-8.4%	.
O=C(CN1CCCN(S(=O)(=O)c2ccc(Br)cc2)CC1)Nc1cccc(C(F)(F)F)c1	6.2%	-7.4%	.	50.1µM*	-6.6%	.
COC(=O)CSc1nc2nc(-c3cccs3)cc(C(F)(F)F)c2c(=O)[nH]1	0.3%	-9.6%	-0.6%	63.3%	150.4%	2.6
Cn1c(N)c(C(=O)CSc2n[nH]c(N)n2)c(=O)n(C)c1=O	6.6%	3.0%	.	-7.3%	-2.5%	14.4
CC(=O)N(c1ccc(Cl)cc1)c1cn(C(C)=O)c2ccccc12	?	-9.5%	7.4%	14.5%	1.7%	19.1
CCc1cccc(NC(=O)CCCn2nc(C)c3c(C)n(-c4ccccc4)nc3c2=O)c1	-2.7%	-1.4%	-3.2%	10.3%[57.1 µM]	-1.0%[57.1 µM]	15.7
COc1ccc(C2C(C#N)=C(N)Oc3cc(O)ccc32)cc1OC (stereo not given)	9.9%	0.0%	-1.9%	6.6%[57.1 µM]	5.8%[57.1 µM]	-3.0
O=C(OCn1ncc(Br)c(Br)c1=O)c1ccc(F)cc1	14.1%	-4.1%	-8.3%	1.78µM*	13.0%	-13.3
CCNC(=O)c1c(NC(=O)c2nc(S(=O)(=O)CC)ncc2Cl)sc2c1CCCC2	41.0%	-4.1%	.	14.1µM*	-8.7%	.
CCc1ccc2oc(-c3cc(NC(=O)COc4ccc(C)cc4)ccc3O)nc2c1	.	.	.	11.4%	0.5%	.
SMILES	Pin1 inh	KAT2A inh	GALK inhibitor	TrxR1 inh	TrxR1 substrate	Giardia kill
COc1cccc2cc(C(=O)C3=C(O)C(=O)N(CCN4CCOCC4)C3c3ccc(C)o3)oc12 (stereo not given)	?	-5.8%	-0.5%	79.4µM*	-11.5%	-1.8
COc1cc(OC)c(NS(=O)(=O)c2cc3c(cc2C)N(C(C)=O)CCO3)cc1Cl	0.7%	-4.5%	.	24.9%	-0.6%	.
CN(C)c1ccc(C=O)cc1Cl	.	.	.	-2.6%	-9.4%	.
CCCCn1cnc2c(Sc3c([N+](=O)[O-])ncn3C)nc(N)nc21	0.5%	.	.	2.82µM*	-6.1%	-20.3
Cc1nnc(SCC2=C(C(=O)O)N3C(=O)C(NC(=O)Cn4nc(C(F)F)cc4C)C3SC2)s1 (stereo not given)	?	-8.5%	10.0%	44.7µM*	-5.7%	-12.9
CCc1ccc(S(=O)(=O)Nc2cc(SCC(=O)O)c(O)c3ccccc23)cc1	?	-2.6%	-1.2%	-11.8%	-12.2%	-6.9
NNC(=O)c1cc(C23CC4CC(CC(C4)C2)C3)[nH]n1	-4.9%	-5.6%	0.0%	28.3%	10.5%	9.9
O=C(c1cccs1)N(Cc1ccco1)c1ccc(O)cc1	-4.7%	.	.	-17.4%	-7.5%	21.2
O=C(c1ccc(S(=O)(=O)Cc2ccccc2Cl)c([N+](=O)[O-])c1)N1CCOCC1	0.5%	-4.1%	0.7%	14.1µM*	4.3%	8.6
Fc1ccc(N2CCN(c3nc4ccccc4c4nc(-c5cccnc5)nn34)CC2)cc1	-1.2%	1.3%	.	5.4%	3.2%	.
NC(=O)c1sc2nc(-c3ccco3)ccc2c1N	20.9%	-12.6%	1.7%	44.7µM*	6.7%	9.8
C=CCn1c(SCC(=O)NCCCC)nc2scc(-c3ccco3)c2c1=O	?	-16.8%	3.0%	44.7µM*	-1.9%	-11.0
O=C(/C=C/c1cccnc1)/C=C/c1cccnc1	-6.0%	-10.3%	0.0%	17.8µM*	-12.2%	?
Cc1ccc(S(=O)(=O)N2[C@@H](c3cccc(Cl)c3)C(C(=O)O)=CC[C@H]2c2cccs2)cc1	1.3%	-3.5%	.	12.0%[57.1 µM]	6.2%[57.1 µM]	?
Cc1ccccc1Cn1c2ccccc2c2cnn(CC(=O)NCCCc3ccccc3)c(=O)c21	12.3%	-8.3%	.	7.5%	4.0%	.
Cc1cccc(NC(=O)CSc2nnc(-c3ccco3)c(-c3ccco3)n2)c1C	.	?	2.7%	2.82µM*	-6.3%	-1.9
CC(C(=O)Nc1cc(C(F)(F)F)ccc1Cl)n1nnc2sc3c(c2c1=O)CCCC3 (stereo not given)	25.5%	-2.5%	.	12.3%	-5.9%	.
CSCC[C@H](NC=O)C(=O)N[C@@H](CC(C)C)C(=O)N[C@@H](Cc1ccccc1)C(=O)O	.	-2.0%	.	.	.	.
